From PubChem
A selection: hits, their analogues and other compounds. The true share with any hit is near 7.3%.
SNCA expr inhib: Primary qHTS assay for inhibitors of alpha-synuclein gene (SNCA) expression; HEK-293 SNCA-luciferase knock-in, luminescence, 24 h; Potency, µM (series often up to 57.2 µM), inactives show top-dose activity change, negative = inhibition, hits mostly inhibitors; 140,000 compounds, 0.17% hits;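 also: potency is read from the fitted curve at half-maximal effect; plate controls were DMSO cells for no effect and cell-free wells for full effect; nearly all actives have a fitted effect of over 45% in size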
NIH3T3 tox: Cytotoxic Profiling in NIH 3T3 Cell Line of Diverse Libraries Using Quantitative High-Throughput Screening | NIH 3T3 viability, CellTiter-Glo ATP luminescence, 48-72 h | Potency, µM (top dose mostly 96.7 µM), inactives show top-dose activity change, negative = cytotoxicity, most hits filed as inhibitors | 94,000 compounds, 4.3% hits | AID 1345082, 2018; also: potency is read from the fitted curve at half-maximal effect; nearly all actives have a fitted effect of over 55% in size
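Mouse fibroblast NIH 3T3 cells, 400 per well, received compound via pintool and were incubated for 48 or 72 hr prior to CellTiter-Glo ATP luminescence measurement.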
HEK293 tox: Cytotoxic Profiling in HEK 293 Cell Line of Diverse Libraries Using Quantitative High-Throughput Screening; HEK 293 viability, ATP luminescence (CellTiter-Glo), 48-72 h; Potency, µM (top dose mostly 115 µM), without a hit: top-dose activity change, negative = cytotoxicity, most hits filed as inhibitors; 94,000 compounds, 6.6% hits; AID 1345083, 2018; also: potency is read from the fitted curve at half-maximal effect; nearly all actives have a fitted effect of over 60% in size
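Viability of HEK 293 cells, plated at 250 cells/well, was judged by cellular ATP after compound treatment for 48 or 72 hr. Luminescence was imaged 10 min after CellTiter-Glo addition at room temperature.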
FLuc inh: Firefly luciferase inhibition profiling of diverse chemical library using quantitative high-throughput screening. Potency, µM (highest dose often 115 µM), usual class: inhibitors. 76,000 compounds, 2.5% hits. Luciferin 4-monooxygenase (Photinus pyralis), P08659. purified P. pyralis luciferase, luminescence, biochemical; also: potency is read from the fitted curve at half-maximal effect; nearly all actives have a fitted effect of over 65% in size
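Biochemical qHTS: compound (6-point titration) added to 10uM D-luciferin plus 10uM ATP in Tris acetate pH 7.5 buffer with Mg, Tween-20 and BSA, then purified enzyme at 10nM; light output imaged.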
SNCA viab count: GF-AFC viability counterscreen for inhibitors of alpha-synuclein gene (SNCA) expression | 150,000 compounds, 0.12% hits | HEK-293-SNCA-luc viability, GF-AFC fluorescence, 24 h | Potency, µM (highest dose often 57.1 µM), inactives show at the top dose activity change, negative = cytotoxicity, usual class: cytotoxic;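 also: potency is read from the fitted curve at half-maximal effect; 0% = DMSO-treated cells and -100% = medium-only wells without cells; nearly all actives have a fitted effect of over 30% in size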
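HEK-293-SNCA-luc cells (1500/well) plated 24 h, then exposed 24 h to a dilution series; GF-AFC added 30 min at 37C, fluorescence 405/540 nm; normalised to medium-only and DMSO wells, Hill fit.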
IP6K1 inhibitor: Primary qHTS assay for small molecule inhibitors of Inositol hexaphosphate kinase 1 (IP6K1) | IP6K1 kinase, ADP-Glo luminescence, 2 h; active compounds read low | activity change, % (series mostly up to about 58 µM) | 140,000 compounds, 0.81% hits | AID 1645851, 2021; in the data active = activity change below about -25%
Target sequence (Q92551 whole entry, looked up): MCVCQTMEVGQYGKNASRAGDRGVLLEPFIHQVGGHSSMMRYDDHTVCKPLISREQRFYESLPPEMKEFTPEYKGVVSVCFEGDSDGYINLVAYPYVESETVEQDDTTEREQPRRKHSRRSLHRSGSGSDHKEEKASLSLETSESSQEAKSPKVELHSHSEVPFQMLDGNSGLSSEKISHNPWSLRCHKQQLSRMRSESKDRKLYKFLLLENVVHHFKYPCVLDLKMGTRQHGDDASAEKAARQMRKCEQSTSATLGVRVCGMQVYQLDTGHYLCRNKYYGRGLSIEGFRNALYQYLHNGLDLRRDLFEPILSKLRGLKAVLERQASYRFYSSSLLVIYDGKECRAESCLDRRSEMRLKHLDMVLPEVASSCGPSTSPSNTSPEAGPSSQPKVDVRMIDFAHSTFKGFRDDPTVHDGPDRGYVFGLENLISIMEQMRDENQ
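ADP-Glo luminescence measures ADP made by human IP6K1 during a 2 h RT reaction with ATP/IP6 (mix at 1.3 mM/130 uM); top library doses 57.5 and 19.1 uM final.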
* marks the source's active call; other numbers are inactive results; i = inactive; u = inconclusive; x = not tested or not shown; [ ] = remark or other dose. Unless noted, calls follow the shape of the dose curve; as a rule, active = well fitted curve in the direction sought with a large enough effect; inconclusive = small, poorly fitted or top-dose-only effect, or another doubt; inactive = no such curve, though single readings can be large; an effect the other way counts as inactive or inconclusive. Unless noted, % is scaled to controls: 0 for no effect and ±100 for the full control effect.

SMILES	SNCA expr inhib	NIH3T3 tox	HEK293 tox	FLuc inh	SNCA viab count	IP6K1 inhibitor
Cn1cc(-c2cnc3[nH]cc(CC(=O)NCc4ccc5c(c4)OCO5)c3c2)cn1	24%[87.6 µM]	u	u	i	-8%[87.6 µM]	-20
O=C(NCc1ccc(Cl)cc1)c1cc2n(n1)CC(c1ccc(Cl)cc1)OC2 (configuration not stated)	u	35µM*	u	i	2%	-7
CN(Cc1cccnc1)c1ccc2ncc(Nc3ccc(C(F)(F)F)cc3)n2n1	u	u	45µM*	i	-26%[87.6 µM]	-21
O=C(Nc1ccccc1Cl)c1cnc(-c2ccccc2)nc1-c1ccncc1	10%	-5%	1%	i	2%	37
c1ccc(CNC[C@H]2Cn3c(-c4ccccc4)cnc3CO2)cc1	-12%[87.6 µM]	-35%[174 µM]	u	i	6%[87.6 µM]	-4
COc1ccccc1CN1CCCn2nc(C)c(-c3ccccc3C(N)=O)c21	3.5µM*	u	22µM*	i	u	13
COc1ccccc1Nc1ccnc(N2CCCC2C(=O)NCC2CC2)n1 (configuration not stated)	6%	u	u	x	-18%	15
CCOC(=O)C(Cc1cc(N2CCN(C(=O)c3c(Cl)cccc3Cl)CC2)ccc1Cl)OC (configuration not stated)	x	u	u	x	x	12
Cc1ccc(-c2cc(N3CCCN(C(=O)Cc4ccccc4Cl)CC3)n[nH]2)cc1C	-20%	40µM*	u	u	-18%	-18
CC(C)C1=NOC2(CCN(C(=O)c3ccc4c(c3)OCO4)C2)C1 (configuration not stated)	28%	79µM*	-30%	x	10%	6
COc1ccc(Nc2ccc3c(n2)CN(Cc2ccccc2)C(=O)CO3)cn1	0%[87.6 µM]	u	79µM*	i	-10%[87.6 µM]	-14
O=C(Cc1cccc(Cl)c1)NC1CCN(Cc2cccc(-c3ccc(F)c(F)c3)c2)CC1	u	16µM*	20µM*	x	-29%	18
CN(Cc1cc(C(C)(C)C)n[nH]1)C(=O)[C@H]1CCC[C@@H](O)C1	u	u	-5%	i	5%	7
Cc1ccc(C(=O)NCCn2ccn3nc(-c4ccc(C)cc4C)cc3c2=O)cc1	35%	-7%	i	u	1%	0
O=C(C1CCN(Cc2ccccc2-c2cccnc2)CC1)N1CCC(c2ccccc2)CC1	-22%	45µM*	35µM*	x	6%	11
COCCNC(=O)c1cc(-c2cccc(OC)c2)nc2c1cnn2C	x	u	u	x	x	4
Cc1ccc(NC(=O)N[C@@H](Cc2ccccc2)C(=O)N2CCCOCCNC(=O)CC2)cc1C	0%	-19%	-30%	i	-9%	-3
COC1C(=O)N(CC2CC2)C12CCN(C(=O)NCc1ccccc1)CC2 (configuration not stated)	17%	-1%	2%	x	4%	-2
O=C(c1[nH]nc2c1CCc1ccccc1-2)N1CCC(c2noc(-c3cccnc3)n2)C1 (configuration not stated)	-8%	u	35µM*	i	-10%	6
CC1=C[C@@H](CN2CCN(c3ncccn3)CC2)[C@H](C(C)C)C[C@H]1Cc1nnc(-c2cncn2C)o1	u	u	35µM*	i	-23%	-3
COc1ccc(C2(c3nc(C4CC(=O)N(C5CCCCC5)C4)no3)CC2)cc1 (configuration not stated)	-15%	u	u	i	3%	23
COc1ccccc1C(=O)N1CCCC1C(=O)N1CCC(c2nc3ncccc3[nH]2)CC1 (configuration not stated)	10%	u	-2%	x	-18%	5
COc1ccc(-c2cc3nc4c(c(=O)n3[nH]2)CN(C(=O)CCc2ccccc2)CC4)cc1	-24%	5%	4%	i	3%	0
COCc1ccc2c(c1)c(OC(C)(C)C(=O)NC1CCN(C)CC1)nn2CCC(C)C	2%[87.6 µM]	89µM*	u	i	-1%[87.6 µM]	-8
Cc1cc(C(=O)N(C)CC2CCCN(CCc3ccccc3F)C2)n[nH]1 (configuration not stated)	-11%	0%	1%	i	-1%	3
SMILES	SNCA expr inhib	NIH3T3 tox	HEK293 tox	FLuc inh	SNCA viab count	IP6K1 inhibitor
CC(C)CN1C(=O)c2cccn2CC1C(=O)NCc1ccc(OC(C)C)cc1 (configuration not stated)	24%	-18%	-13%	i	-4%	-4
COCC(=O)NC[C@@H]1C=C(C)[C@H](Cc2nc3ccc(Cl)cc3[nH]2)C[C@H]1C(C)C	u	71µM*	u	i	u	-11
O=C1CCN(S(=O)(=O)c2ccc3c(c2)CCC3)CCCC(c2nc(-c3cccnc3)no2)CCN1 (configuration not stated)	3%	u	35µM*	i	-6%	27
CCOC(=O)[C@@H]1[C@@H](O)C(=O)N(Cc2ccccc2)C12CCN(C(=O)C1CC1)CC2	x	u	2%	x	x	2
Cc1nnc(-c2cc(C(=O)NC3CCOCC3)ccn2)n1CCc1ccccc1	-8%[87.6 µM]	89µM*	i	i	12%[87.6 µM]	12
COc1ccccc1C(=O)NC[C@H]1Cn2c(-c3ccc(Cl)cc3)cnc2CO1	u	10µM*	13µM*	i	u	-1
OC[C@@H]1CN(C2CCCC2)C[C@H]1c1nc(-c2cccnc2)no1	196%	0%	-6%	32µM*	1%	-8
Cc1ccc(F)c(NC(=O)[C@@H]2COCC(=O)N2Cc2ccc(F)cc2)c1	u	-7%	-13%	i	4%	-2
O=C1c2c(nc(COc3ccc4c(c3)OCO4)n2Cc2ccccc2)NCCN1CCOc1ccccc1	-21%	u	40µM*	i	-24%	-9
Fc1ccc(-c2cnc3n2C[C@H](CN(Cc2ccccc2)Cc2ccccc2)OC3)cc1	u	28µM*	35µM*	i	u	-10
O=C(NCC1CC1)[C@H]1CN(Cc2ccccc2)C[C@H]1C(=O)O	17%	-12%	-22%	i	3%	5
